Compound activity as filed in PubChem.
mHTT CaM bind: mHTT-calmodulin interaction abrogation. P42858. inhibition, % at 15 µM. AlphaScreen His-mHTT/GST-CaM binding, luminescence. 190,000 compounds, 3.6% hits. AID 1671202
Pf apPOL inh: Pf-apPOL DNA polymerase inhibition; Recombinant Pf-apPOL, molecular beacon fluorescence, 1.5 h; inhibition, % at 10 µM; 210,000 compounds, 0.25% hits
Each line names hits and unclear results; the compound was inactive in the other large screens; ! = not active in a repeat. Compounds with a hit are over-represented: about 3.6% of the library has one in this group of screens. Rule as the data show it: active = inhibition above about 50%; inactive = the rest.

CCOc1c(-c2coc3ccc(C(=O)OC)cc23)oc2ccc(C(=O)OC)cc12	none
COc1ccc(C)cc1Nc1nc(C)nc2sc(C)cc12	none
COc1ccc(NC(NC(=O)c2ccc([N+](=O)[O-])cc2)C(Cl)(Cl)Cl)cc1 (stereo not drawn)	mHTT CaM bind 53
CSc1ccc(C2Nc3ccccc3C(=O)N2c2ccc(C)cc2)cc1 (stereo not drawn)	none
CC1=C(C(=O)Nc2ccc(F)cc2)C(c2ccccc2Cl)C2=C(CC(C)(C)CC2=O)N1 (stereo not drawn)	none
Cc1ccc(CNS(=O)(=O)c2ccc3[nH]c4c(c3c2)CCCCC4)cc1	none
COc1ccc(NC(=O)N2CCc3cn(C)c4cccc(c34)C2)c(OC)c1	mHTT CaM bind 75.1
c1cc2c(cc1CNc1ccc3c(c1)CCC3)OCO2	mHTT CaM bind 72
COc1ccc(-n2nc3c(c2NC(=O)c2ccco2)CS(=O)(=O)C3)cc1	none
CC1CCN(C(=O)C2c3ccccc3CCN2CC(=O)Nc2cc(F)ccc2Cl)CC1 (stereo not drawn)	none
CC(=O)NC(c1ccc(Cl)cc1Cl)c1cc(Cl)c2cccnc2c1O (stereo not drawn)	mHTT CaM bind 100
CCOc1ccc(NS(=O)(=O)c2ccc3[nH]c4c(c3c2)CCCCC4)cc1	mHTT CaM bind 94
O=C(CCC(=O)N1Cc2cccn2-c2ccccc21)NCc1ccc(Cl)cc1	none
O=C(O)c1cc2ncccn2n1	Pf apPOL inh 52
O=[N+]([O-])c1ccc(C=Nc2cc(Cl)cc(Cl)c2)s1	none (no result: Pf apPOL inh)
N#CCCn1c2c(c3ccccc31)CCCC2	none
COc1ccc(C)cc1NS(=O)(=O)CC(C)C	none
Cc1cccc(N2CC(C(=O)N3CCCN(C)CC3)CC2=O)c1 (stereo not drawn)	none
CCOc1cc(C2C(C#N)=C(N)Oc3n[nH]c(-c4ccccc4)c32)ccc1O (stereo not drawn)	none
CC1=CC(=O)C(C(C)C)=CC1=NS(=O)(=O)c1ccc([N+](=O)[O-])cc1	none
CC(C)(C)NC(=O)NCCC1CCCCN1S(=O)(=O)c1cccs1 (stereo not drawn)	none
CC(=O)N1CCc2sc(C(=O)N3CCN(c4cc(C)ccc4C)CC3)cc2C1	mHTT CaM bind 65
O=c1[nH]c2c(s1)C(c1cccc([N+](=O)[O-])c1)C1C3CCC(C3)C1S2 (stereo not drawn)	none
COc1ccc(N=C2C(=O)Nc3ccc(Cl)cc32)cc1	none
COc1ccc(OC)c(Nc2nc(-c3ccncc3)cs2)c1	none
Cc1ccc(NC(=O)C2CC(=O)N(c3ccc4c(c3)CCN4C(=O)C3CC3)C2)c(F)c1 (stereo not drawn)	none
Cn1cc(CCNC(=O)c2ccc(Br)o2)c2cccnc21	none
Cc1cccc(CS(=O)(=O)N2CC(c3nc(Cc4ccccc4)no3)C2)c1	none
CCCCn1cnc2c(-c3ccccc3)cn(CC(=O)NCc3cccs3)c2c1=O	none
CC(=O)NCC(=O)N1CCCC2(C1)Nc1ccccc1NC2=NCc1ccccc1 (stereo not drawn)	none
Cc1c(Cl)cccc1NC(=O)CN(C)S(=O)(=O)c1ccc2[nH]c3c(c2c1)CCCC3	mHTT CaM bind 52
COc1ccc(N=C2SC(C(=O)N3CCN(c4ccc(F)cc4)CC3)CC(=O)N2C)cc1 (stereo not drawn)	mHTT CaM bind 51.0
Cc1ccc(-c2ccc(CN3C(C)C(=O)N(Cc4cn(Cc5ccco5)nn4)CCS3(=O)=O)cc2)c(C)c1 (stereo not drawn)	mHTT CaM bind 84
O=C(O)CN1C(=O)/C(=C\c2ccco2)SC1=S	none (no result: Pf apPOL inh)
CCOC(=O)N1CCC2(CC1)N=C(c1ccc(OCC)cc1)CC(c1ccccc1O)N2 (stereo not drawn)	none
C=CCN(c1ccccc1)S(=O)(=O)c1ccc2[nH]cc(C(=O)NCCCC)c(=O)c2c1	none
N#CCC(N)=Nc1sc2c(c1C#N)CCCC2	mHTT CaM bind 67
COCCNC(=O)c1ccc(C(C)C)cc1	Pf apPOL inh 67.4
CC(C)NCC(O)COC12CC3CC(CC(C3)C1)C2 (stereo not drawn)	none
COc1cc2c(cc1OC)C(SC)=NC(C)(C)C2	Pf apPOL inh 95!
Cc1ccc2[nH]c3c(c2c1)CC(NC(=O)CC(C)C)CC3 (stereo not drawn)	mHTT CaM bind 93
Cc1ccc(NC(=O)N2CCc3c(c(COc4cccc(F)c4)nn3C)C2)cc1C	none
CC(C)(C)C1CCc2c(sc3c2C(=O)NC(c2ccccc2)N3)C1 (stereo not drawn)	none
COCC(=O)Nc1cccc(I)c1	none
CC(=O)N1CCC2(CC1)N=C(c1ccc(C)c(C)c1)CC(c1cc(Cl)ccc1O)N2 (stereo not drawn)	mHTT CaM bind 63
CN(Cc1ccco1)S(=O)(=O)c1ccc(C(=O)Nc2nnc(-c3cccs3)o2)cc1	none
Cc1noc(C)c1CC(=O)N1CCCn2cc(-c3ccccc3)nc21	mHTT CaM bind 53
Cc1ccc(C(=O)N2CCC(n3c(-c4ccco4)nc4cccnc43)C2)cc1 (stereo not drawn)	none
Fc1ccc(NCc2ccc3c(c2)OCO3)cc1F	none
CCCCN(C)CCNC(=O)CN1C(=O)/C(=C/c2cccc(Cl)c2)Sc2ccccc21	none
COc1cc(/C=C2\C(=O)Nc3ccc(Br)cc32)cc(Br)c1OC	mHTT CaM bind 59
COc1ccc(CNC(=O)c2cnn3c(C)c(Cc4cc(C)ccc4C)c(C)nc23)cc1	none
Cc1cccc(C2=N[C@@H](CC(C)C)CO2)c1	none
CCN1CCN(C(=O)c2cc(-c3ccncc3)cn2C)CC1	none
Oc1c(CN2CCCCC2)cc(Cl)c2cccnc12	mHTT CaM bind 100.0
CC1CCC(NC(=O)C2c3ccccc3C(=O)N2Cc2ccccc2Cl)CC1 (stereo not drawn)	none
CCC(=O)N1CCc2sc(C(=O)N3CCN(c4cc(C)ccc4C)CC3)cc2C1	mHTT CaM bind 66
O=C(Nc1nc(NC(=O)c2ccccc2)n(-c2ccccc2)n1)c1ccccc1	mHTT CaM bind 88.7
CN1CCN(c2nc(-c3ccccc3)ncc2C(=O)N2CCCCC2)CC1	none
O=S(=O)(Nc1ccc(NS(=O)(=O)c2ccc(F)cc2)cc1)c1ccc(F)cc1	none
COc1ccc(C2=NC3(CCN(C(C)=O)CC3)NC(c3cc(Cl)ccc3O)C2)cc1 (stereo not drawn)	mHTT CaM bind 99
O=C(Oc1ccc2c(c1)OC(=Cc1ccco1)C2=O)c1ccco1	none
FC(F)Oc1ccc(-c2cc3ccccn3c2)cc1	none
Cc1nc(OCC(=O)Nc2ccc(Cl)c(C(F)(F)F)c2)c2ccccc2n1	none
COc1ccccc1CNc1ccc2c(c1)ncn2-c1ccccc1OC	mHTT CaM bind 62
CCN(CC)CCC(c1cc(OC)c(OC)c(OC)c1)c1c(OC)cc(OC)c2c1OC(=O)CC2c1ccc(N(C)C)cc1 (stereo not drawn)	mHTT CaM bind 69.3
COc1cc(/C=C2\SC(=N)N(c3ccc(Br)cc3)C2=O)ccc1OCC#N	none
CC1=C(C#N)C(=O)N(CC(C)O)C(=O)/C1=C\c1ccc(-c2cccc(Cl)c2C)o1 (stereo not drawn)	mHTT CaM bind 75.0
Cc1ccc(Nc2cc(-n3cccn3)ncn2)cc1	none
COc1ccccc1C(=O)Nc1cnc(N2CCCC2)nc1	none
COc1ccc(NC(=O)CCOc2ccccc2)c(OC)c1	none
Nc1ccc2cc3ccc(N)cc3nc2c1	mHTT CaM bind 55 (no result: Pf apPOL inh)
CN1C(=O)c2cccnc2Sc2cc(NC(=O)c3ccc(F)cc3)ccc21	none
N=c1oc2c(Cl)cc(Cl)cc2cc1C(N)=O	mHTT CaM bind 91
